# Assay results published in PubChem BioAssay.
# Active and inactive are the calls of the source.
# Key:
# Albumin (Bos taurus) = Albumin (Bos taurus) (UniProt P02769); assay: compounds binding labelled BSA control protein – biochemical, small-molecule microarray, Alexa647 label, 635/667 nm fluorescence, artefact control for SMM control protein annotation, profiling panel (AID 1118); conditions: BSA-A647 binding, fluorescence 635 nm, higher = more signal;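 also: score merges 667 nm emission intensity and signal-to-noise per printed compound spot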
# [1] = probe aXIP binding to arrayed compounds – biochemical, NeuroSMM set, 635/667 nm fluorescence, primary screen (AID 1119); conditions: small-molecule microarray, higher = more signal, called active from +8 up or from −8 down;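 also: probe is the protein aXip251-270 applied at 1 µg/mL to compound-printed slides; binding of probe to printed compounds measured as 667 nm fluorescence plus signal to noise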
# [2] = probe aNOTCH3 binding on compound microarray – biochemical, small-molecule microarray, 635/667 nm fluorescence, primary screen (AID 1120); conditions: higher = more signal;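 also: probe is a biotin-tagged antibody raised against NOTCH3 rather than NOTCH3 protein; score merges spot fluorescence near 667 nm with spot signal to noise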
# [3] = probe aNOTCH2 binding on compound microarray – biochemical, small-molecule microarray, 635/667 nm fluorescence, primary screen (AID 1121); conditions: higher = more signal;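 also: score merges feature fluorescence read at 667 nm with its signal to noise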
# [4] = molecular target: Carbonic anhydrase 2 (Homo sapiens) (UniProt P00918); assay: compounds binding carbonic anhydrase 2 – biochemical, small-molecule microarray, Alexa647-labelled CAII, profiling panel (AID 1122); conditions: CAII-A647 binding fluorescence, higher = more signal
# [5] = COS7 lysate on small-molecule microarray, probe aHis, 635 nm (AID 1123); conditions: COS7 cell lysate, fluorescence, higher = more signal;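 also: z-score combines 667nm fluorescence intensity with signal-to-noise per printed compound spot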
# [6] = probe aLAP1 signal on lysate-treated microarray – cell lysate, small-molecule microarray, COS7 lysate, primary screen (AID 1124); conditions: probe aLAP1, fluorescence, higher = more signal;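 also: lysate comes from COS7 cells expressing LAP1 and is applied at 0.3 µg/mL; score merges spot fluorescence near 667 nm with signal-to-noise over triplicate slides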
# Sam68 (KHDRBS1) = assay: compounds binding KHDRBS1 protein – biochemical, small-molecule microarray, 635 nm fluorescence, primary screen (AID 1125); conditions: higher = more signal;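 also: score merges 667 nm channel intensity with signal to noise over triplicate slides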
# [7] = system: Chordin-like protein 2 (CHRDL2); assay: compounds binding chordin-like 2 – biochemical, small-molecule microarray, 635 nm fluorescence, primary screen (AID 1126); conditions: fluorescence 635 nm, higher = more signal;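 also: printed compound slides probed with Chrdl2 protein at 4 µg/mL for 1 h at 4 C; score merges 667 nm emission intensity with signal to noise over three replicate slides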
# [8] = molecular target: Concanavalin-A (Canavalia ensiformis) (UniProt P02866); assay: compounds binding concanavalin A lectin – biochemical, small-molecule microarray, Alexa647 label, 635 nm, artefact control for SMM control protein annotation, primary screen (AID 1127); conditions: ConA-A647 binding fluorescence, higher = more signal;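 also: z combines 667 nm emission intensity with signal-to-noise across three replicate slides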
# [9] = compounds binding Alexa647 anti-His antibody – biochemical, small-molecule microarray, 635 nm fluorescence, artefact control for SMM control protein annotation, primary screen (AID 1128); conditions: higher = more signal;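 also: score merges feature fluorescence with signal-to-noise for each printed compound spot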
# [10] = system: Human papillomavirus type 1a E7 protein (residues 1-88); assay: HPV1a E7 small-molecule binders, primary screen, biochemical, small-molecule microarray, residues 1-88, 635 nm (AID 1129); conditions: small-molecule microarray binding, fluorescence 635 nm; higher = more signal
# [11] = molecular target: Focal adhesion kinase 1 (Homo sapiens) (UniProt Q05397); assay: PTK2 protein binding on printed compound slides – biochemical, small-molecule microarray, 635/667 nm fluorescence, BSA, DTT, primary screen (AID 1130); conditions: 635 nm fluorescence, higher = more signal;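 also: composite of spot emission at 667 nm and signal to noise over triplicate slides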
# [12] = system: Fibrinogen (Alexa647-labelled); assay: Alexa647-fibrinogen binding to printed small molecules – biochemical, small-molecule microarray, 635/667 nm fluorescence, artefact control for SMM control-protein annotation, profiling panel (AID 1131); conditions: fibrinogen-A647 binding fluorescence, higher = more signal;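 also: z-score merges 667 nm fluorescence with per-spot signal-to-noise over triplicate slides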
# [13] = molecular target: Follistatin (Homo sapiens) (UniProt P19883); assay: FST protein binding to printed compounds – biochemical, small-molecule microarray, 635/667 nm fluorescence, primary screen (AID 1132); conditions: 635 nm fluorescence, higher = more signal
# [14] = molecular target: Fibroblast growth factor 2 (Homo sapiens) (UniProt P09038); assay: basic fibroblast growth factor binding to printed compounds – biochemical, small-molecule microarray, 635/667 nm fluorescence, primary screen (AID 1133); conditions: FGF2, fluorescence 635/667, higher = more signal
# [15] = JC-1 mitochondrial potential readout, lung cancer cells – cell-based, A549, JC-1 fluorescence, basal, 24 h, 100 nL, profiling panel (AID 1138); conditions: higher = more signal;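 also: A549 lung adenocarcinoma cells under basal conditions with no added stimulus; test concentration not given here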
# Lefty1 = Lefty1 protein binding to printed compounds – biochemical, small-molecule microarray, 635/667 nm fluorescence, primary screen (AID 1139); conditions: fluorescence 635/667, higher = more signal
# [16] = system: wheat germ agglutinin (Triticum aestivum), Alexa647-labelled; assay: Alexa647-WGA lectin binding to printed small molecules – biochemical, small-molecule microarray, 635/667 nm fluorescence, artefact control for SMM control-protein annotation, profiling panel (AID 1140); conditions: WGA-A647 binding, 635 nm fluorescence, higher = more signal;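 also: score merges 667 nm feature emission with signal to noise over triplicate slides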
# [17] = molecular target: Luciferin 4-monooxygenase (Photinus pyralis) (UniProt P08659); assay: inhibition of purified Photinus pyralis luciferase – biochemical, luminescence, purified enzyme, 2006 set, primary screen (AID 1141); conditions: purified firefly luciferase, SteadyGlo luminescence, 30 min; higher = more signal, called active from +8 up or from −8 down;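 also: cell-free assay with purified firefly luciferase at 100 ng per well in PBS; test concentration not given here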
# Sequence of Luciferin 4-monooxygenase (Photinus pyralis) (P08659 whole entry, looked up): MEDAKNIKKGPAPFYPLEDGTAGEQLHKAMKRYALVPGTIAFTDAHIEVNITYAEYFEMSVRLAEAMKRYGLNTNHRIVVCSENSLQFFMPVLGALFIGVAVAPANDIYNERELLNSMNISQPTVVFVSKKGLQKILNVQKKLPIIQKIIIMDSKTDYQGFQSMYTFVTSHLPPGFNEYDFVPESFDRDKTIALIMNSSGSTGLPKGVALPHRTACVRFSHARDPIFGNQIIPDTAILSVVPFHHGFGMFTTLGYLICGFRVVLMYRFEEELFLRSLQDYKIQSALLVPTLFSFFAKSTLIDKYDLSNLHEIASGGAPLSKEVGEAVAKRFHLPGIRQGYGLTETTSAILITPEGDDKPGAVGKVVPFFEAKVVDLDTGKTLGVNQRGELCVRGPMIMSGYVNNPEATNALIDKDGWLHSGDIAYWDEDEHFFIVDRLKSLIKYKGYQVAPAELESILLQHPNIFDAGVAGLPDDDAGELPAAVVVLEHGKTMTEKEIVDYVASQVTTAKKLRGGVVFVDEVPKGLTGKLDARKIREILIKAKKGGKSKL
# Sequence of Concanavalin-A (Canavalia ensiformis) (P02866 whole entry, looked up): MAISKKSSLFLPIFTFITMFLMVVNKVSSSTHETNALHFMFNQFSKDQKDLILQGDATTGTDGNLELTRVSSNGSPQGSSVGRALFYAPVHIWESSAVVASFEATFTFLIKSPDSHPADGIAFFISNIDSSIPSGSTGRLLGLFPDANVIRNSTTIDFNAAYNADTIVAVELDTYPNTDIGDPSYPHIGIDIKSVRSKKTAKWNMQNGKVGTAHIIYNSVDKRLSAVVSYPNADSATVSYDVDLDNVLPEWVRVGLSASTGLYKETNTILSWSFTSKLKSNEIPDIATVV
# Sequence of Albumin (Bos taurus) (P02769 whole entry, looked up): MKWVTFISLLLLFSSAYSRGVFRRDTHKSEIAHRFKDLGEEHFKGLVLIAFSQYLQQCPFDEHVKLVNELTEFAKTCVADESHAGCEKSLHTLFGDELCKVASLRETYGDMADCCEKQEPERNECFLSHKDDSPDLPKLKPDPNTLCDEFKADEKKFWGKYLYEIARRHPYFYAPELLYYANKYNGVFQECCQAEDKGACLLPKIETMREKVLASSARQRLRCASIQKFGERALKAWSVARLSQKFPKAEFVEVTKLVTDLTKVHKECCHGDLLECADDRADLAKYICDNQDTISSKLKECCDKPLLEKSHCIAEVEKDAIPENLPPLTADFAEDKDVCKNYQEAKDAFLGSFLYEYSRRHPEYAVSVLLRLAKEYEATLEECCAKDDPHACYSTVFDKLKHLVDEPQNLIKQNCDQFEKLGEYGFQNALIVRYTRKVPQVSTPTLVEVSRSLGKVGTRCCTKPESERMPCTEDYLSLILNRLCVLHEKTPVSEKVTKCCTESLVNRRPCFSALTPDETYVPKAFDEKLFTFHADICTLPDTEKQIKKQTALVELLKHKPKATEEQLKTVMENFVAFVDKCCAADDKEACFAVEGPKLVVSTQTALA
# Sequence of Focal adhesion kinase 1 (Homo sapiens) (Q05397 whole entry, looked up): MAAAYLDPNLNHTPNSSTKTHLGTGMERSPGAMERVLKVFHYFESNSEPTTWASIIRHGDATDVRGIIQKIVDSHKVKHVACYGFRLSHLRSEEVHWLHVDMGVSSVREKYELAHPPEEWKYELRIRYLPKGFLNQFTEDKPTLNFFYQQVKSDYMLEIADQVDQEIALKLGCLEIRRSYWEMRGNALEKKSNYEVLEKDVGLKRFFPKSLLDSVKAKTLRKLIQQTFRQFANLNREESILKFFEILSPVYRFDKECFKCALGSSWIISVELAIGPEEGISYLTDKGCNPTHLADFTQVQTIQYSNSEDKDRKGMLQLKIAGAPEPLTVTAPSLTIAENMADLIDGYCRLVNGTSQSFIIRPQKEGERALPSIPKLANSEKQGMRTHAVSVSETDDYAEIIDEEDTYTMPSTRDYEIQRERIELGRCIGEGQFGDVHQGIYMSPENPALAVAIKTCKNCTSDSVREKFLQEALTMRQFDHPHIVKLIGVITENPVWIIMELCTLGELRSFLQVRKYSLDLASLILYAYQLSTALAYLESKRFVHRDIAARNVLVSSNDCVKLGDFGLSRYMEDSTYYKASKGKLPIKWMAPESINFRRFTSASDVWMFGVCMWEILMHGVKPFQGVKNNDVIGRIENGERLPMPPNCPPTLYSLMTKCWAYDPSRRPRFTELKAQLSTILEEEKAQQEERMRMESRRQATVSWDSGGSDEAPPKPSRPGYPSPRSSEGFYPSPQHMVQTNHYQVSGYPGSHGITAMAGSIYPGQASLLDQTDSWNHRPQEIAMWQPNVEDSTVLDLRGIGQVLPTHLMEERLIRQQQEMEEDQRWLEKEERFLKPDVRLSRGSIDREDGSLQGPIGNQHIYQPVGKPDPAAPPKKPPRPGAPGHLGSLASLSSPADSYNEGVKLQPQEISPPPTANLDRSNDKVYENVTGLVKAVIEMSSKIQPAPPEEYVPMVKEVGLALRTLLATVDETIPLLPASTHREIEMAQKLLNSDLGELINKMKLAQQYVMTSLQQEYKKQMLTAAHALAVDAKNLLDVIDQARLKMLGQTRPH
# Sequence of Follistatin (Homo sapiens) (P19883 whole entry, looked up): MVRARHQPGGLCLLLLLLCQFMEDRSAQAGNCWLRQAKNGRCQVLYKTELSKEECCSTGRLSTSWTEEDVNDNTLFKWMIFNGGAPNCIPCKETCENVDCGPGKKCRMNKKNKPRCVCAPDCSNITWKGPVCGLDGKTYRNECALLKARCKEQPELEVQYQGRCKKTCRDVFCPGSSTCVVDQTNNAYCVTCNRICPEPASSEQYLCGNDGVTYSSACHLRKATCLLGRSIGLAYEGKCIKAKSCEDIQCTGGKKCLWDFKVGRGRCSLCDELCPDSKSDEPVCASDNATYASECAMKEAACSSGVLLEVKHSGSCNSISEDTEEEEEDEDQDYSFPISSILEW
# Sequence of Fibroblast growth factor 2 (Homo sapiens) (P09038 whole entry, looked up): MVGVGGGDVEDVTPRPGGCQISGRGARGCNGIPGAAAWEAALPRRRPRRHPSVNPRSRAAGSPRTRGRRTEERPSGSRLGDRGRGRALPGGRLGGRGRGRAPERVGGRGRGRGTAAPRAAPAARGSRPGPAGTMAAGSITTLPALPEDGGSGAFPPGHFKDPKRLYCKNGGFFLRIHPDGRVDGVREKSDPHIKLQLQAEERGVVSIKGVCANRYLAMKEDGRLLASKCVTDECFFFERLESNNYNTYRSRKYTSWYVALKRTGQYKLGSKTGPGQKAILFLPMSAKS
Structure (SMILES),composite z-score (Albumin (Bos taurus)),composite Z-score [1],composite z-score [2],composite z-score [3],composite z-score [4],composite z-score [5],composite z-score [6],composite z-score (Sam68 (KHDRBS1)),composite z-score [7],composite z-score [8],composite z-score [9],composite z-score [10],composite z-score [11],composite z-score [12],composite z-score [13],composite z-score [14],z-score [15],composite z-score (Lefty1),composite z-score [16],z-score [17]
CCCC[C@@H](O)C1=C(COC)C[C@H]2C(=O)N(Cc3ccccc3)C(=O)[C@H]2[C@H]1CO,0.232,-0.306 (inactive),-0.214,-0.0668,0.0793,0.368,0.263,0.651,0.293,0.455,0.708,0.33,-0.285,0.98,0.855,1.33,0.699,0.697,1.13,-0.903 (inactive)
CC(C)c1ccc(NN2C(C(O)c3ccc(F)cc3)C=CC3C(=O)N(c4ccccc4)C(=O)C32)cc1 (stereo not given),0.839,0.131 (inactive),0.378,0.0147,0.378,2.79,0.846,1.31,-0.0773,1.1,0.651,1.24,0.515,0.989,1.16,-0.15,-0.559,0.138,0.886,-2.01 (inactive)
C=CCNC(=O)[C@@H]1[C@H]2C(=O)O[C@H](c3ccccc3)[C@H](c3ccccc3)N2[C@H](c2ccc(OCCO)cc2)[C@@]12C(=O)N(C(=O)OCCOC)c1ccc(C#Cc3ccc(OC)cc3)cc12,0.645,-0.116 (inactive),0.182,-0.151,0.402,1.39,0.78,1.3,0.151,1.14,0.81,1.16,0.066,0.785,1.27,0.93,-1.41,0.901,0.939,-0.728 (inactive)
CCCC=C(CCC)[C@@H](NP(=O)(c1ccccc1)c1ccccc1)c1ccc(-c2ccccc2)cc1,0.91,0.439 (inactive),0.36,0.0117,0.561,2.52,0.272,1.34,-0.465,1.09,0.809,1.21,0.332,0.997,1.11,-0.0567,-2.3,0.38,1.25,2.64 (inactive)
CCCCC=C[C@@H](NC(=O)OCc1ccccc1Cl)c1ccccc1,0.997,-0.418 (inactive),1.74,0.825,0.526,2.65,0.0357,1.3,-0.747,1.13,0.361,1.25,0.128,0.979,1.19,-0.172,-1.55,0.868,0.385,0.488 (inactive)
CCCCCN1CC=CC23O[C@@H]4C=CCCOC(=O)C4[C@H]2C(=O)N(CCCCCCO)[C@@H]3C1=O (stereo not given in full),-0.587,0.976 (inactive),-0.252,-0.203,0.861,2.33,0.0488,0.0067,-0.856,-0.52,2.82,-0.0566,-0.0757,-1.21,-0.444,-0.439,0.608,-0.0715,-0.411,-0.086 (inactive)
